Results on 14 molecules are retold here after PubChem BioAssay (NCI).

Compounds without any hit were thinned out: in the full panel of roughly 83,000, 20% have a hit.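 Cells were grown in 96-well plates and exposed to the test compound at a single concentration for 48 hours; results are reported as percent growth, with values below 10 considered active.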 A number with no mark means an inactive call. Activity calls are given as the source filed them.

In the experiment the test system is UACC-62 melanoma. Briefly: NCI-60 one-dose screen, 48 h (100 = growth as untreated, 0 = no growth, -100 = all killed). Particulars: 10 µM unless noted.
Consider `CC(C)(C)c1ccc(Cn2cc(CSc3nc4ccccc4s3)nn2)cc1`, for which the growth is 88.4%.

For `CCN1CCN(Cc2ccc(Cc3ncc(F)c(-c4cc(F)c5nc(C)n(C(C)C)c5c4)n3)nc2)CC1`, the growth was 69.1%.

Take `CC(=O)NCC(=O)N1[C@@H]2CC[C@H]1c1ccc(Nc3ncc(C(F)(F)F)c(NC4CCC4)n3)cc12`: the growth was 56.3% [2.5 µM].

Turning to `O=C(NOCCO)c1cc(CN2OCCCC2=O)c(F)c(F)c1Nc1ccc(I)cc1F`, the growth was 4% (active).

With `CC(C)CC(=O)Nc1n[nH]c2c1CN(C(=O)C1CCN(C)CC1)C2(C)C`, the growth was -19.1% (active).

With `Cc1ccc(N)cc1CN1C(=O)c2ccccc2C1=O`, the growth was 103%.

In the case of `COCc1c(-c2ccc(NC(=O)Nc3cc(C(F)(F)F)ccc3F)c(F)c2)c2c(N)ncnn2c1CN1CCOCC1`, the growth was -38.8% (active).

On to `O=C(CNc1nc2ccccc2s1)Nc1ccc(-c2nc3ccccc3s2)cc1`, for which the growth was 94.6%.

As for `N#CC[C@H](C1CCCC1)n1cc(-c2ncnc3[nH]ccc23)cn1`, the growth was 82%.

On to `C=CC(=O)Nc1cc2c(Nc3ccc(F)c(Cl)c3)ncnc2cc1C#CC(C)(C)N1CCN(C)CC1`, for which the growth is -94.6% (active).

With `CC(=O)C1=C(C)NC(SCc2nnc(-c3ccc(C)cc3)o2)=NC1c1ccc(F)cc1` (centres undefined), the growth was 84.6%.

Consider `CNC(=O)c1ccc(Nc2ncc(C(F)(F)F)c(NCc3nccnc3N(C)S(C)(=O)=O)n2)cc1`, for which the growth was -70% (active).

Consider `C/C=C/C=N/NC(=S)Nc1ccccc1`, for which the growth is 89.5%.

As to `COc1cc(N2CCC(N(C)C)CC2)ccc1Nc1ncc(Cl)c(Nc2ccccc2P(C)(C)=O)n1`, the growth is 16%.
